# Laboratory results reported in the supplement of paper PMC11417369.
# ± gives the standard deviation of the averaged measurements. In all, about 25,000 sequences were measured (“ln(normalized median fluorescence intensity)”: median about 8.9, highest 2% from about 10 on). The sample as a whole holds a higher share of the highest values than the screen did.
# System: PfAP2-LT AP2 domain (GST-tagged)
# Assay: gcPBM binding intensity (ln(normalized median fluorescence intensity)); higher = stronger DNA binding
# Outline: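 DNA-binding domains from P. falciparum, fused to GST and produced in E. coli, were put on an Agilent 4 × 180k double-stranded probe array for 1 h in 1× PBS holding 1% milk, 0.2 mg/ml BSA, 0.5% salmon testes DNA and 0.03% Triton X-100. Probes were primer-extended, 36 bp long and drawn from intergenic genomic regions, with negative controls included. After Alexa488 anti-GST antibody detection and a 488 nm scan, binding intensity was set as the highest Masliner-normalised natural-log median intensity across replicate spots of either probe orientation.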
row,Sequence,gcPBM binding intensity (ln)
1,TCGTCTCTTCTTGTTCTGTTTTAGAAGGCTATATAT [CACACA_negctrl_site180],8.88 ± 0.44
2,TTATATATGTATTAATGTACATAGTTGAGAAAGGTA [XGTACX_site1511],8.78 ± 0.34
3,TATTTGTAAATCGATACACACATATAGATTAATATA [CACACA_site6237],8.88 ± 0.35
4,TTAATACCCGGACACACACACACAAAATAAAATACA [CACACA_site4296],9.85 ± 0.27
5,GTTTGATTAAACTTGACACACATATATATAAATATA [CACACA_site1784],8.71 ± 0.44
6,ACAAAAGGGGAATACACACACATATATATATATATA [CACACA_site2215],10.33 ± 0.071
7,CCAACATGCAGACGCACACACAAAAAAAGCATGCAT [CACACA_site74],9.54 ± 0.4
8,TATGAAATGCTCCAATCACACATGAATGTAATATAT [CACACA_site5458],8.73 ± 0.35
9,AATAATAGAAGCACCCACCCACCACCACCCACACAT [CACACA_negctrl_site1033],10.46 ± 0.028
10,ATAAATAAATACTAGGCACACACACCGATATATATA [CACACA_site8649],9.76 ± 0.22
11,CAATCAAATAGACACACACACACCTAAACATAAAAG [CACACA_site7322],10.2 ± 0.4
12,AACTTTGGCAAACACACACACACACCCACACCCACA [CACACA_site588],10.1 ± 0.42
13,TATATATATGGACACACACACATATAAATAAATAAA [CACACA_site4406],9.71 ± 0.49
14,TATATACATAGACACCCACACACAAAAAAAAAAAAA [CACACA_site8186],9.43 ± 0.42
15,AAAAAAATATATAAATGTACATATTGTTTAATTAAT [XGTACX_site3794],8.7 ± 0.45
16,TATATATATATTATATGTACGTATGTATGTATATAT [XGTACX_site6451],8.88 ± 0.3
17,TATATATAAAAACACACACACACACCCTATAATTAT [CACACA_site4063],10.18 ± 0.042
18,CTGTTTTTGTTTTAAAGTACATTGTTCAATATACAT [XGTACX_site5288],8.82 ± 0.43
19,AGGAAATGTTTATATACATGCATAATTAAATATAAT [TGCATGCA_site672],8.74 ± 0.46
20,AAAATCACAAAACACACACACACAAAAAAAAAAAAA [CACACA_site1443],9.49 ± 0.53
21,ATAGTATACGGACACACACACACACCGATATATATA [CACACA_site5032],10.3 ± 0.38
22,ATAAAATGAACAAACACACACACATATATTTATATA [CACACA_site7181],9.84 ± 0.16
23,CATATAAAAATGTGCACACACACACCGATATATATT [CACACA_site4940],9.95 ± 0.17
24,TTGTAAGAAAAACACACACACACATATATATATATA [CACACA_site795],10.1 ± 0.014
25,AGTATATATACACAAGGGGAATACATATACAAAATT [TGCATGCA_negctrl_site244],9.04 ± 0.46
26,GGAGCACCCAGACACACACACACATATATATATATA [CACACA_site336],10.4 ± 0.19
27,GCATACATCAAGCACACACACACACGCACACGCACA [CACACA_site6311],10.2 ± 0.19
28,CATTATAAGAAACACACACACATATATATATATATA [CACACA_site1051],10.2 ± 0.25
